Screening results (PubChem BioAssay)
B2AR arrestin – beta2AR (human) beta-arrestin recruitment activity; hit rate 0.02% among 330,000; P07550; Potency, µM (titrated, usually from 46.1 µM), for the others: at the highest dose activation, most hits filed as activators; beta-arrestin recruitment to beta2AR, cell-based reporter; active = well fitted activation curve with a large enough effect;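 also: potency is read from the fitted curve at half-maximal effect; 0% = DMSO controls and full agonism = EC100 isoproterenol or metaproterenol; nearly all actives have a fitted effect of over 65% in size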
Target sequence (P07550 whole entry, looked up): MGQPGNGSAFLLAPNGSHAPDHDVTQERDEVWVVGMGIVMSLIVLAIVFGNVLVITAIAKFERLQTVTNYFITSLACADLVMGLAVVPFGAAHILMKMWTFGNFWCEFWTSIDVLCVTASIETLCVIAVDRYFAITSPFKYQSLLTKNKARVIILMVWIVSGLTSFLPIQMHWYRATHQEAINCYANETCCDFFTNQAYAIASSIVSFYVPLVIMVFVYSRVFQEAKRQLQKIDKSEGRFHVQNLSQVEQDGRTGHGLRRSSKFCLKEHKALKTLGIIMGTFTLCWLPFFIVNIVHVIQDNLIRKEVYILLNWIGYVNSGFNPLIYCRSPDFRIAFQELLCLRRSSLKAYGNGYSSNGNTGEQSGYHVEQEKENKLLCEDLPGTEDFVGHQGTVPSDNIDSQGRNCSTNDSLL
DRD3 agonist – agonists of human D3 dopamine receptor. D3R DiscoveRx beta-arrestin cells, luminescence, 90 min. max activation, %. hit rate 0.58% among 410,000; in the data active = max activation above about 30%; also: 0% is about no effect
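Agonist mode: compounds and dopamine controls were applied to plated cells for 90 min at 37 degrees C after an overnight attachment at 1500 cells/well. Luminescent read-out followed 30 - 60 minutes at room temperature with DiscoveRx detection reagent.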
Giardia killer – Giardia lamblia killing; Giardia lamblia trophozoite viability; activity change, % at 7.66 µM, hits read low; AID 540267; hit rate 0.15% among 340,000; in the data active = activity change below about -80%;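 also: parasites exposed to compound for two days anaerobically before the ATP read; % is scaled to controls: 0 for no effect and ±100 for the full control effect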
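Media and compound were dispensed first, then trophozoites at 100 cells/well; plates sat 48 hrs at 37 deg C without oxygen before ATP luminescence reagent was added and read after 15-30 min at room temperature.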
DRD3 antagonist – blocks the human D3 dopamine receptor | hit rate 2.5% among 360,000 | AID 652054 | P35462 | D3R cells, DiscoveRx beta-arrestin luminescence, antagonist mode; hits give low values | max response, negative = inhibition, %; in the data active = max response below about -50%; also: % is scaled to controls: 0 for no effect and ±100 for the full control effect
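Cells plated overnight at 1500 cells/well, then exposed to library compounds with dopamine controls for 90 minutes at 37 degrees C. DiscoveRx reagent added for 30–60 minutes at room temperature; luminescence read, quantitative HTS format.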
An asterisk follows results filed as active; u = inconclusive; x = no result shown. Sampled rows, rich in hits. Any-hit rate of the full collection: about 2.8%.

SMILES	B2AR arrestin	DRD3 agonist	Giardia killer	DRD3 antagonist
Nc1nnc(CC(=O)N/N=C/c2cc([N+](=O)[O-])cc(Br)c2O)s1	0%	-19	2	-109*
C=CCc1ccc(OCCOCCN(C)C)c(OC)c1	0%	-4	-8	-71*
COc1cc(OC)c2c(-c3ccccc3)cc(=O)oc2c1C(CCN1CCN(c2ccccc2)CC1)c1ccc(N(C)C)cc1 (stereo not drawn)	0%	-4	-25	-62*
CCC(=O)N1CCc2cc(Br)cc(S(=O)(=O)CCC(=O)NCc3ccc(F)cc3)c21	x	9	x	x
S=C(NCCC1=CCCCC1)Nc1ccc(Cl)cc1	-2%	3	-4	u
Cc1nn(-c2ccccc2)c2[nH]c(=O)c(CNc3ccc4c(c3)OCCO4)cc12	0%	0	6	-25
O=[N+]([O-])c1nn(-c2ccc3c(c2)OCCO3)n(O)c1=NC1CCCCC1	0%	3	-84*	-6
COc1cc(-c2nc3n(n2)C(c2ccc(F)cc2)C(C(N)=O)=C(C)N3)cc(OC)c1OC (stereo not drawn)	x	-2	x	x
O=C1CC(c2cccc(Cl)c2)CC(O)=C1C=NCCCO (stereo not drawn)	0%	-6	-9	-90*
O=C(CN1CCc2ccccc2C1)Nc1ccc(Br)cc1	0%	-3	4	-52*
CC1CCN(C(=O)c2[nH]cnc2C(=O)Nc2ccc(Cl)cc2)CC1	0%	45*	6	9
CCCCc1ccc(NC(=S)Nc2ccc(Nc3ccc(OC)cc3)cc2)cc1	0%	-5	26	-80*
COc1ccc(-n2cc(CNCCc3cscn3)c(-c3ccccc3Cl)n2)cc1	0%	-9	38	-101*
CCCN(CCC)S(=O)(=O)c1ccc(C(=O)Nc2nnc(CSC)o2)cc1	0%	2	19	-99*
Cc1cc(C)c2c(=O)n(CC(=O)NCCCN3CCOCC3)sc2n1	-1%	4	35	-22
C=CCN1CCc2c(cc(O)c(O)c2Br)[C@@H](c2ccccc2)C1	x	83*	7	3
O=C1c2ccccc2NC(c2ccccc2O)N1Cc1ccco1 (stereo not drawn)	x	x	-23	x
O=C(Nc1ccccc1)c1[nH]ncc1[N+](=O)[O-]	0%	2	-23	-63*
O=C(COc1cccnc1[N+](=O)[O-])Nc1c(Cl)cccc1Cl	0%	11	u	-8
CC(=O)Nc1ccc(N=Cc2c(O)c(C(=O)Nc3ccccc3)cc3ccccc23)cc1	0%	2	-4	11
Cc1ccc(S(=O)(=O)NCCCN2CCOCC2)cc1C	0%	-1	2	-67*
C[C@H]1O[C@@H](O[C@H]2CC[C@@]3(C)[C@H](CC[C@@H]4[C@@H]3C[C@@H](O)[C@]3(C)[C@@H](C5=CC(=O)OC5)CC[C@]43O)C2)C[C@H](O)[C@@H]1O[C@H]1C[C@H](O)[C@H](O[C@H]2C[C@H](O)[C@H](O[C@@H]3O[C@H](CO)[C@@H](O)[C@H](O)[C@H]3O)[C@@H](C)O2)[C@@H](C)O1	x	8	x	x
Nn1c(Cc2ccccc2)nc2ccccc2c1=O	x	-16	1	u
O=C(CCN1CCCCCC1)Nc1ccc(F)c(F)c1	0%	-12	19	-62*
CS(=O)(=O)Cc1ccc(C(=O)NC2CCN(Cc3ccccc3)C2)cc1 (stereo not drawn)	-1%	-15	9	0
SMILES	B2AR arrestin	DRD3 agonist	Giardia killer	DRD3 antagonist
Cn1c(=O)n(C)c2cc([N+](=O)[O-])c(N3CCN(C(=O)c4cccc(Cl)c4)CC3)cc21	0%	-14	-13	-60*
Fc1cc2[nH]cnc2cc1Cl	0%	-2	u	0
CC1=C(C(N)=O)C(c2cccc(Br)c2)n2nc(SCc3ccccc3Cl)nc2N1 (stereo not drawn)	x	56*	x	x
Cc1ccc(C2(C)NC(=O)N(CC(=O)NC(=O)NC(C)(C)C)C2=O)cc1 (stereo not drawn)	-1%	33*	-5	10
COc1ccc(C2=NN(CCC(=O)NCCc3ccccc3)C(=O)CC2)cc1	x	-8	x	x
Cc1cccc(CS(=O)(=O)Cc2ccc(C(=O)NCc3ccccc3)o2)c1	0%	-3	4	8
COc1ccccc1-c1noc(CCC(=O)N2CCN(c3cc(C)ccc3C)CC2)n1	0%	49*	1	64
C=CC[N@@+]12CC[C@@]34c5ccccc5N5/C=C6/[C@H]7C[C@H]8[C@@]9(CC[N@@+]8(CC=C)C/C7=C/CO)c7ccccc7N(/C=C(/[C@@H](C[C@@H]31)/C(=C\CO)C2)[C@H]54)[C@@H]69	x	-3	x	x
CC(C)(C)C(=O)Nc1ccc(Sc2ccc([N+](=O)[O-])cc2)cc1	-2%	-10	2	5
CCCCN(CC)S(=O)(=O)c1ccc(C(=O)Nc2nnc(CSC)o2)cc1	-1%	-8	1	-83*
O=C(O)C1CCN(S(=O)(=O)c2ccc(N3CCCC3C(=O)O)c([N+](=O)[O-])c2)CC1 (stereo not drawn)	-1%	-20	-12	-82*
CCCC1=NN(C(=O)C(=O)Nc2ccc(Br)cc2)C(O)(C(F)(F)F)C1 (stereo not drawn)	0%	-9	-3	-56*
Cc1cc(C(=O)N/N=C/c2ccc([N+](=O)[O-])o2)c(C)o1	0%	4	-97*	11
